PubChem BioAssay AID1159580 (chemical genetic matrix, 2015)
Screen size: about 5,500 compounds; about 2,000 (36%) were called active. Not shown: some 18% with an inconclusive outcome. No stated cut-off is given here; in the data, active means normalized growth mostly below about 0.91 (no sharp cut-off); inconclusive means no clear call, values can overlap the other calls; inactive means mostly above about 0.92. Some of the results follow.

Test: chemical genetic growth profiling, strain panel (AID 1159580);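 further: tested at 20 µM; growth read once vehicle control cultures reached saturation at 30 °C; 1 = growth at the plate median or of vehicle wells; lower values mean less growth of the strain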
Conditions: growth OD

Measured: normalized growth

S=C=NCc1ccccc1
inactive: S. cerevisiae deletion strains, locus YOL012C, strain htz1 0.273
active: S. cerevisiae deletion strains, locus YJR075W, strain HOC1, hits give low values 0.0711 | S. cerevisiae deletion strains, locus YKL009W, strain mrt4, hits give low values 0.0801 | S. cerevisiae deletion strains, locus YKL068W, hits give low values 0.107 | S. cerevisiae deletion strains, locus YKL085W, strain MDH1 (second series), hits give low values 0.0485 | S. cerevisiae deletion strains, locus YKL085W, strain MDH1, hits give low values 0.0485 | S. cerevisiae deletion strains, locus YKL160W, strain elf1, hits give low values 0.0853 | S. cerevisiae deletion strains, locus YKL190W, strain CNB1, hits give low values 0.0505 | S. cerevisiae deletion strains, locus YKR001C, strain vps1, hits give low values 0.0646 | S. cerevisiae deletion strains, locus YKR026C, strain gcn3, hits give low values 0.0866 | S. cerevisiae deletion strains, locus YKR091W, strain srl3, hits give low values 0.0761 | S. cerevisiae deletion strains, locus YLL001W, strain dnm1, hits give low values 0.133 | S. cerevisiae deletion strains, locus YLL026W, hits give low values 0.0653 | S. cerevisiae deletion strains, locus YLL041C, strain sdh2, hits give low values 0.0963 | S. cerevisiae deletion strains, locus YLR027C, strain aat2, hits give low values 0.0701 | S. cerevisiae deletion strains, locus YLR039C, strain RIC1, hits give low values 0.095 | S. cerevisiae deletion strains, locus YLR058C, strain SHM2, hits give low values 0.0484 | S. cerevisiae deletion strains, locus YLR102C, strain apc9, hits give low values 0.0598 | S. cerevisiae deletion strains, locus YLR113W, strain HOG1, hits give low values 0.303 | S. cerevisiae deletion strains, locus YLR221C, strain rsa3, hits give low values 0.0763 | S. cerevisiae deletion strains, locus YLR258W, strain gsy2, hits give low values 0.0685 | S. cerevisiae deletion strains, locus YLR262C, strain YPT6 (second series), hits give low values 0.338 | S. cerevisiae deletion strains, locus YLR262C, strain YPT6, hits give low values 0.107 | S. cerevisiae deletion strains, locus YLR268W, strain sec22, hits give low values 0.0685 | S. cerevisiae deletion strains, locus YLR320W, strain mms22, hits give low values 0.126 | S. cerevisiae deletion strains, locus YLR330W, strain CHS5, hits give low values 0.0521 | S. cerevisiae deletion strains, locus YLR342W, strain FKS1 (second series), hits give low values 0.0771 | S. cerevisiae deletion strains, locus YLR342W, strain FKS1, hits give low values 0.129 | S. cerevisiae deletion strains, locus YLR357W, strain rsc2, hits give low values 0.208 | S. cerevisiae deletion strains, locus YLR370C, strain arc18, hits give low values 0.2 | S. cerevisiae deletion strains, locus YLR371W, strain rom2, hits give low values 0.0645 | S. cerevisiae deletion strains, locus YLR384C, strain iki3, hits give low values 0.101 | S. cerevisiae deletion strains, locus YLR418C, strain cdc73, hits give low values 0.105 | S. cerevisiae deletion strains, locus YML016C, strain PPZ1, hits give low values 0.0508 | S. cerevisiae deletion strains, locus YML032C, strain rad52, hits give low values 0.068 | S. cerevisiae deletion strains, locus YML120C, strain ndi1, hits give low values 0.0743 | S. cerevisiae deletion strains, locus YML124C, strain tub3, hits give low values 0.0581 | S. cerevisiae deletion strains, locus YMR058W, strain fet3, hits give low values 0.102 | S. cerevisiae deletion strains, locus YMR078C, strain ctf18, hits give low values 0.0763 | S. cerevisiae deletion strains, locus YMR125W, strain sto1, hits give low values 0.118 | S. cerevisiae deletion strains, locus YMR129W, hits give low values 0.115 | S. cerevisiae deletion strains, locus YMR205C, strain PFK2, hits give low values 0.175 | S. cerevisiae deletion strains, locus YMR223W, strain ubp8, hits give low values 0.0652 | S. cerevisiae deletion strains, locus YMR231W, strain pep5, hits give low values 0.159 | S. cerevisiae deletion strains, locus YMR263W, strain SAP30, hits give low values 0.0638 | S. cerevisiae deletion strains, locus YMR307W, strain GAS1, hits give low values 0.128 | S. cerevisiae deletion strains, locus YNL067W, strain RPL9B, hits give low values 0.0559 | S. cerevisiae deletion strains, locus YNL071W, strain lat1, hits give low values 0.0773 | S. cerevisiae deletion strains, locus YNL128W, strain TEP1, hits give low values 0.061 | S. cerevisiae deletion strains, locus YNL153C, strain GIM3, hits give low values 0.0485 | S. cerevisiae deletion strains, locus YNL183C, strain NPR1, hits give low values 0.784 | S. cerevisiae deletion strains, locus YNL209W, strain ssb2, hits give low values 0.172 | S. cerevisiae deletion strains, locus YNL233W, strain BNI4, hits give low values 0.054 | S. cerevisiae deletion strains, locus YNL248C, strain rpa49, hits give low values 0.0817 | S. cerevisiae deletion strains, locus YNL250W, strain rad50, hits give low values 0.0774 | S. cerevisiae deletion strains, locus YNL271C, strain bni1, hits give low values 0.0636 | S. cerevisiae deletion strains, locus YNL298W, strain CLA4, hits give low values 0.0658 | S. cerevisiae deletion strains, locus YNL307C, strain MCK1, hits give low values 0.109 | S. cerevisiae deletion strains, locus YNL322C, strain KRE1 (second series), hits give low values 0.0969 | S. cerevisiae deletion strains, locus YNL322C, strain KRE1, hits give low values 0.0496 | S. cerevisiae deletion strains, locus YNR049C, strain mso1, hits give low values 0.0995 | S. cerevisiae deletion strains, locus YNR052C, strain pop2, hits give low values 0.0721 | S. cerevisiae deletion strains, locus YOL006C, strain TOP1, hits give low values 0.101 | S. cerevisiae deletion strains, locus YOL147C, strain pex11, hits give low values 0.0554 | S. cerevisiae deletion strains, locus YOR001W, strain rrp6, hits give low values 0.0775 | S. cerevisiae deletion strains, locus YOR061W, strain CKA2, hits give low values 0.0465 | S. cerevisiae deletion strains, locus YOR069W, strain VPS5, hits give low values 0.048 | S. cerevisiae deletion strains, locus YOR070C, strain gyp1, hits give low values 0.106 | S. cerevisiae deletion strains, locus YOR080W, strain dia2, hits give low values 0.169 | S. cerevisiae deletion strains, locus YOR083W, strain WHI5, hits give low values 0.0989 | S. cerevisiae deletion strains, locus YOR106W, strain vam3, hits give low values 0.115 | S. cerevisiae deletion strains, locus YOR136W, strain idh2, hits give low values 0.0696 | S. cerevisiae deletion strains, locus YOR144C, strain elg1, hits give low values 0.0548 | S. cerevisiae deletion strains, locus YOR184W, strain ser1, hits give low values 0.0749 | S. cerevisiae deletion strains, locus YOR231W, strain MKK1, hits give low values 0.183 | S. cerevisiae deletion strains, locus YOR265W, strain rbl2, hits give low values 0.081 | S. cerevisiae deletion strains, locus YOR270C, strain vph1, hits give low values 0.135 | S. cerevisiae deletion strains, locus YOR290C, strain snf2, hits give low values 0.0951 | S. cerevisiae deletion strains, locus YOR316C, strain cot1, hits give low values 0.0582 | S. cerevisiae deletion strains, locus YPL051W, strain arl3, hits give low values 0.0938 | S. cerevisiae deletion strains, locus YPL055C, strain LGE1, hits give low values 0.0848 | S. cerevisiae deletion strains, locus YPL078C, strain atp4, hits give low values 0.0881 | S. cerevisiae deletion strains, locus YPL106C, strain sse1, hits give low values 0.222 | S. cerevisiae deletion strains, locus YPL240C, strain hsp82, hits give low values 0.0863 | S. cerevisiae deletion strains, locus YPL241C, strain CIN2, hits give low values 0.0506 | S. cerevisiae deletion strains, locus YPL256C, strain CLN2, hits give low values 0.219 | S. cerevisiae deletion strains, locus YPR119W, strain clb2, hits give low values 0.0611 | S. cerevisiae deletion strains, locus YPR141C, strain kar3, hits give low values 0.0705 | S. cerevisiae deletion strains, locus YPR163C, strain tif3, hits give low values 0.07 | S. cerevisiae deletion strains, locus YPR167C, strain met16, hits give low values 0.0606 | S. cerevisiae deletion strains, strain wtn01, hits give low values 0.0609 | S. cerevisiae strains, strain wild type, hits give low values 0.0473
